CYP2C9 act: increases human cytochrome P450 2C9 activity. P11712. recombinant CYP2C9, luciferin-H conversion, luminescence; stronger effect = higher value; factor 1 = untreated enzyme, 0 = blocked. activation factor at 5 µM. hit rate 1.4% among 96,000. AID 1024;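 active = activation factor of 2 or more for CYP2C9 at a 5 µM dose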;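 also: 0 = sulfaphenazole-blocked wells and 1 = vehicle-only wells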
Target sequence (P11712 whole entry, looked up): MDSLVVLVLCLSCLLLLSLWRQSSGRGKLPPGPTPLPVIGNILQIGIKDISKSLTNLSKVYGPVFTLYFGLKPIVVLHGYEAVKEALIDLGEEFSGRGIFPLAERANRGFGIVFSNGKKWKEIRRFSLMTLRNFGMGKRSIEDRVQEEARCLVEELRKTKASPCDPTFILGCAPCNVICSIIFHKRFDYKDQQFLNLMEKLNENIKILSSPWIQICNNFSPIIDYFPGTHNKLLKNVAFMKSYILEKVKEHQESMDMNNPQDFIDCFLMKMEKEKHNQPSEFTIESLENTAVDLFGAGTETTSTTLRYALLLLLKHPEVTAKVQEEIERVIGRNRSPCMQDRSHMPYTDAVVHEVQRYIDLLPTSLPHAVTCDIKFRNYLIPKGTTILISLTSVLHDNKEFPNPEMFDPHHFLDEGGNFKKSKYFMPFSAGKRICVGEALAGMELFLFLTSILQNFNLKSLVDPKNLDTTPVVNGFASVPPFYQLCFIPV
CYP2C19 activ: activators of human cytochrome P450 2C19; 96,000 tested, under 10 active; activation factor at 5 µM; recombinant CYP2C19, luciferin-H EGE luminescence; stronger effect = higher value; 0 = fully inhibited enzyme, 1 = untreated enzyme; AID 1025;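 active = activation factor of at least 2 at 5 µM in the primary screen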;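 also: 0 = wells with 2.5 mM tranylcypromine and 1 = vehicle-only wells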
PLAP activator: activators of human placental alkaline phosphatase. P05187. purified PLAP enzyme, luminescent substrate read-out; stronger effect = higher value. activation fold at 20 µM. hit rate 1.2% among 96,000. AID 696; in the data active = activation fold above about 2
CYP2C19 inhib: inhibitors of human CYP2C19; CYP2C19 Supersomes, luciferin-H EGE luminescence, 30 min; AID 778; P33261; inhibition, % at 5 µM; hit rate 21% among 96,000;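 active = CYP2C19 inhibition above a set limit at 5 µM in the primary screen, cut at about 50% in these data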;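 also: plate controls were negative control wells for no effect and 2.5 mM tranylcypromine positive control for full effect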
CYP2C9 inh: blocks human cytochrome P450 2C9; hit rate 20% among 96,000; P11712; CYP2C9 Supersomes, luciferin-H conversion, luminescence; AID 777; inhibition, % at 5 µM;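 active = blocking of liver enzyme CYP2C9 beyond about 50% at 5 µM, limit read from the data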
An asterisk follows results filed as active; . = no result shown. Shown are actives, neighbours in structure and some others; about 31% of the full set was active somewhere.

SMILES	CYP2C9 act	CYP2C19 activ	PLAP activator	CYP2C19 inhib	CYP2C9 inh
COc1ccc(S(=O)(=O)N2CC3C4C=CC(C4)C3C2)cc1 (centres undefined)	0.8	0.4	0.9	58*	22
CCOC(=O)c1c(C)[nH]c(C(=O)CN2C(=O)NC(CC)(c3ccccc3)C2=O)c1C (centres undefined)	0.3	0.4	1.6	64*	67*
CCOC(=O)N1CCN(C2OC(=O)c3ccccc32)CC1 (centres undefined)	1	1	0.9	-2	0
COc1ccc2[nH]c3nc(SCC(=O)Nc4ccc5c(c4)OCO5)nnc3c2c1	0.3	0.8	1.5	23	70*
CC(NC(=O)c1ccccc1)c1nc2ccccc2n1Cc1ccc(C#N)cc1 (centres undefined)	0.5	0.7	1	30	49
CC(=NCc1ccccc1)C1=C(O)COC1=O	1.2	0.9	1	9	-16
Cc1cc(Cl)cc2c1NC(=O)[C@]21[C@@H]2C(=O)N(Cc3ccccc3)C(=O)[C@@H]2[C@@H]2CCCN21	0.7	0.8	1.3	18	32
CCCn1[nH]cc(SC)c(=O)c1=O	1	1	0.9	0	-3
COCCNC(=O)C(C)N(c1ccc(Oc2ccccc2)cc1)S(C)(=O)=O (centres undefined)	1	0.5	1.3	53*	1
Cc1onc(-c2ccccc2Cl)c1C(=O)Nc1cccc(-c2nc3ncccn3c2C)c1	0.5	0.5	1.4	55*	52*
Cc1c(C(=O)NCc2ccc3c(c2)OCO3)oc2ccc(S(=O)(=O)N3CCCCCC3)cc12	0.3	0.8	1.4	24	68*
C=CCn1c(CSc2nc3ccccc3s2)nnc1SCC(=O)NCCN1CCOCC1	1	1.1	1.3	-11	-3
CCC(C)NC(=O)CSc1nnc(-c2ccncc2)n1-c1ccc(OC)cc1 (centres undefined)	0.1	0	1.3	100*	86*
c1cncc(CNC2CCCc3ccccc32)c1 (centres undefined)	1.2	1.1	1.1	-14	-16
Cc1cc(C)c2c(N)c(C(=O)N3CCN(c4ncccn4)CC3)sc2n1	0.6	0.5	0.9	50*	42
CN1CCN(c2nc(-c3ccccc3)cc(C(F)(F)F)n2)CC1	1.1	0.5	1.1	50*	-10
Cc1cc(=O)oc(C)c1C(=O)Nc1ccc(Cl)cn1	1.2	1.2	0.9	-17	-18
COc1cc(CN2CCC(C(=O)N3CCCC(C)C3)CC2)cc(Br)c1O (centres undefined)	1.1	1.1	1.3	-8	-11
CCOc1cc(C)cc2oc(=O)cc(-c3ccccc3)c12	0.5	0.8	0.7	19	55*
CCOc1ccc(N(Cc2cc3cc(OC)ccc3[nH]c2=O)C(=O)C2CCCO2)cc1 (centres undefined)	0.3	0.8	1.2	20	68*
COc1cc(OC)c(C(=O)Nc2ccc(S(=O)(=O)Nc3ncccn3)cc2)cc1OC	1	1.1	0.9	-5	3
CCOC(=O)N1CCN(S(=O)(=O)c2ccc(C)c(C)c2C)CC1	1.1	0	1.2	99*	-6
Cn1cnnc1SCC(=O)NCCc1ccccc1	1.1	0.8	0.8	23	-7
CCC(c1nnnn1Cc1ccco1)N(Cc1cc2cc(C)cc(C)c2[nH]c1=O)CC1CCCO1 (centres undefined)	0.2	0.3	1.6	74*	79*
CCOC(=O)N1CCN(C(=O)c2cc3c(s2)-c2ccccc2OC3)CC1	0.5	0.6	1.4	43	54*
SMILES	CYP2C9 act	CYP2C19 activ	PLAP activator	CYP2C19 inhib	CYP2C9 inh
CC(=O)Nc1ccc(S(=O)(=O)N2CCC(c3nc4ccccc4[nH]3)CC2)cc1	0.3	0.5	1	48	68*
COc1ccc(-c2cc(C(=O)N(C)Cc3ccccc3)no2)cc1OC	0.5	0.8	0.9	21	50*
Cc1cc2n(n1)C(c1sccc1C)Nc1c(C)cccc1-2 (centres undefined)	0.7	0.6	1.1	43	29
Nc1nnc(Cc2ccc(Cl)c(Cl)c2)s1	0.9	0.4	0.8	58*	8
O=C(NCCC1=CCCCC1)c1ccc2c(=O)n3c(nc2c1)CCCCC3	0.1	0.3	1.5	75*	94*
CS(=O)(=O)NCCCNc1ccc(Cl)cc1[N+](=O)[O-]	0.5	0.3	0.6	66*	48
CN(C)S(=O)(=O)c1ccc(C(=O)Nc2nnc(-c3ccc4c(c3)CCCC4)o2)cc1	0.9	1	1.2	1	14
O=C(CSc1nnc(-c2ccc3c(c2)OCCO3)o1)N1CCCC1	0.8	0.7	1.2	28	18
Cn1c(N)c(C(=O)COC(=O)c2ccco2)c(=O)n(C)c1=O	0.9	0.9	1	6	10
COc1cc(CC(=O)NCc2ccc3c(c2)OCO3)cc(OC)c1OC	1.1	0.3	1	74*	-11
COCC(=O)Nc1ccccc1C(=O)Nc1ccc(OC)cc1	0.5	0.7	1	27	50
COc1cc(O)oc1C=Nc1ccccc1	1	1	1.2	4	-2
CCOc1ccc(CNC(=S)N/N=C\c2ccc([N+](=O)[O-])cc2)cc1	0.7	0.7	.	31	30
CC(=O)Nc1cccc(NC(=O)C2CC3CCC2C3)c1 (centres undefined)	0.9	0.8	1	17	13
COc1ccc(NC(=O)N(CCc2ccccc2)Cc2cc3c(C)cc(C)cc3[nH]c2=O)cc1	0.7	0.6	1.3	39	32
COc1cc(C(=O)Oc2cccc(Nc3ncnc4ccccc34)c2)cc(OC)c1OC	0.4	0.5	1.3	45	63*
COc1cc2c(C(=O)NCc3ccc(C)o3)cn(CC(C)C)c(=O)c2cc1OC	0.9	0.9	1.3	8	11
COc1ccc(OC)c(NC(=O)C(Sc2ccccc2)c2ccccc2)c1 (centres undefined)	0.9	0.4	1.1	56*	7
CCC(OC(=O)C(NC(=O)c1ccccc1)c1ccccc1)C(=O)Nc1cc(C)on1 (centres undefined)	0.7	0.7	1.1	28	32
Cc1nc(N)sc1-c1nnc(SCC(=O)Nc2ccccc2C(F)(F)F)n1C	0.9	1.2	0.9	-18	6
NC(=O)C1CCN(C(=O)CN2CCc3ccccc32)CC1	1	0.9	0.7	11	0
CCOC(=O)N1CCN(C(=O)CN(c2cccc(C)c2)S(=O)(=O)c2ccc(C)cc2)CC1	0.3	0.3	1.4	72*	74*
CN(C)/C=C(\C#N)c1nc2ccccc2[nH]1	1.1	1.1	0.8	-10	-12
CCCCn1c(CCNC(=O)c2cccs2)nc2ccccc21	0.8	0.4	1.2	63*	21
COc1ccc(S(=O)(=O)NCCCCNS(=O)(=O)c2ccc(OC)cc2)cc1	1.3	0.8	1	24	-28
CCCCS/C(=C(/C#N)C(N)=O)c1cc2c([nH]1)CCCC2	0.6	0.7	0.7	34	35
COC(/C=C/Nc1ccc(C)cc1)=C(C#N)C#N	1	1.1	1	-8	3
CCn1ccnc1C(O)c1cccc(OC)c1 (centres undefined)	1.1	0.5	1	52*	-10

Screens as filed in PubChem BioAssay.
